HT1080 IDH1KD tx = HT-1080 IDH1 knockdown cell toxicity (counter line); Potency, µM (series often up to 46.1 µM), actives largely listed as cytotoxic; 360,000 tested, 2% active; HT-1080 IDH1 knockdown viability, ATP luminescence, 48 h
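Cytotoxicity counter-line: IDH1KD HT-1080, 48 h, CellTiter-Glo. Curves classed by r2, magnitude and activity.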
SW480 rerep = induces DNA re-replication in SW480 colon adenocarcinoma cells. Potency, µM (doses to about 46.1 µM), usual class: activators. 340,000 tested, 1.8% active. AID 624297. SW480 DNA re-replication, Hoechst DNA content imaging, 48 h; further: nearly all actives have a fitted effect of over 55% in size
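Treated cells incubate 48 hr (37 C, 5% CO2), are stained 40 min with Hoechst, and nuclear fluorescence is enumerated; a rise in nuclei with high DNA signal marks re-replication.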
MCF10A rerep = induces DNA re-replication in MCF 10a normal breast cells. Potency, µM (series often up to 46.1 µM), usual class: activators. MCF 10A DNA re-replication, Hoechst nuclear intensity, 48 h. 350,000 tested, 2.9% active. AID 624296; further: nearly all actives have a fitted effect of over 50% in size
KB-3-1 tox = kills parental KB-3-1 adenocarcinoma cells; KB-3-1 viability, CellTiter-Glo ATP luminescence, 72 h; Potency, µM (highest dose often 46.1 µM), actives largely listed as cytotoxic; 400,000 tested, 1.4% active; AID 1347075; further: nearly all actives have a fitted effect of over 60% in size
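Here the drug-naive KB-3-1 line serves as comparator for MDR sub-line selectivity; cells received compound titrations, 72 h at 37 °C, then CellTiter-Glo readout.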
HT1080NT lethal = kills 2HG-producing HT-1080-NT fibrosarcoma cells | HT-1080-NT fibrosarcoma viability, CellTiter-Glo ATP luminescence, 48 h | Potency, µM (top dose mostly 46.1 µM), actives largely listed as cytotoxic | AID 686970 | 360,000 tested, 1.6% active;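 further: NT is the 2HG producing partner of a matched IDH1 knockdown line; nearly all actives have a fitted effect of over 55% in size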
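Fibrosarcoma NT cells, 750 per well in 5% FBS RPMI, were exposed to compound for 48 hours. Viability: CellTiter-Glo luminescence.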
KB-V1 MDR tox = KB-V1 MDR subline cytotoxicity. Potency, µM (series often up to 46.1 µM), actives largely listed as cytotoxic. 400,000 tested, 3.4% active. AID 1347076. KB-V1 MDR cells viability, CellTiter-Glo, 72 h; further: nearly all actives have a fitted effect of over 60% in size
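Potencies derive from concentration-effect curves fitted to normalized luminescence (CellTiter-Glo) of KB-V1 cells treated for 72 h at 37 degrees C in phenol-red-free DMEM containing 10% FBS.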
A number is an active result; 0 = inactive; ? = inconclusive; - = no result shown; ! = not confirmed by another sample; [ ] = another dose, or the depositor's remark. Compounds with a hit are over-represented: about 7.9% of the library has one in this group of screens. The call rests on the fitted dose curve; in most records, active means well fitted curve in the direction sought with a large enough effect; inconclusive means small, poorly fitted or top-dose-only effect, or another doubt; inactive means no such curve, though single readings can be large; an effect the other way counts as inactive or inconclusive.

SMILES	HT1080 IDH1KD tx	SW480 rerep	MCF10A rerep	KB-3-1 tox	HT1080NT lethal	KB-V1 MDR tox
NNC(=O)c1cc2ccccc2[nH]1	2.06µM	18.4µM	11.6µM	?	?	0
O=C(N/N=C/c1cc([N+](=O)[O-])ccc1O)C1CC1	?	0	?	?	?	0
COc1ccc(S(=O)(=O)Nc2cc(-c3cn4cccc(C)c4n3)ccc2C)cc1C	-	-	-	0	-	0
COc1ccc(NC(=O)CCN2CCCCCC2)c(OC)c1	0	0	0	0	0	0
C=CCNC(=S)NNC(=O)c1ccc(OCC(C)C)cc1	0	18.4µM	0	0	?	0
O=C1[C@H](Cc2ccccc2)NCCCC[C@H](c2ccc(Cl)cc2)N1Cc1ccc(Cl)cc1	0	0	?	?	0	?
O=C(C[C@H]1C[C@H](C(=O)N2CCOCC2)[C@@]2(CCC3CCCC3)c3[nH]c4cc(-c5ccco5)ccc4c3CCN2C1=O)NCc1cccc(C(F)(F)F)c1	?	?	0	?	0	16.4µM
CCOC(=O)c1ccc(NC(=O)Cn2nnc(-c3ccc(F)cc3)n2)cc1	0	0	0	0	0	0
COc1ccc(NC(=O)C2(C)Cc3c(-c4cccc(NC(C)=O)c4)ccnc3O2)cn1 (stereo not given)	?	-	-	2.1µM	?	0
O=C(Nc1nc(-c2cccnc2)cs1)c1cccc([N+](=O)[O-])c1	0	0	0	0	0	0
CCOc1ccccc1N(C(=O)c1snc(C(N)=O)c1N)C(C(=O)NCCC(C)C)c1ccco1 (stereo not given)	0	0	0	0	0	13µM
CCOC(=O)C1CCCN(CC(=O)Nc2ccc(C(=O)Nc3ccccc3OC)cc2)C1 (stereo not given)	0	0	0	0	0	?
C[C@@H]1CN([C@H](C)CO)C(=O)c2cccc(NC(=O)NC3CCCCC3)c2O[C@@H]1CN(C)C(=O)Nc1ccc(C(F)(F)F)cc1	?	?	?	?	?	0
CCNc1nc(NCC)nc(SCCOC(=O)COc2ccc(Cl)cc2Cl)n1	0	0	0	0	0	0
CCOC(=O)c1cc(NC(=O)C2C3CCC(O3)C2C(=O)O)cc(C(=O)OCC)c1 (stereo not given)	?	0	0	0	0	23µM
CC1CC(C)(C)NC(=S)N1CCCC(=O)Nc1ccc(Br)cc1 (stereo not given)	?	0	0	0	0	23.1µM
Cc1cccc(-c2noc(-c3cc(-c4ccc(F)cc4)n[nH]3)n2)c1	-	-	-	0	-	0
Cc1cc(/C=C2\Sc3ccccc3N2C)cc(C)[n+]1CC1CCCO1 (stereo not given)	?	9.2µM	?	0.65µM	9.2µM	0
O=C(CCN1C(=O)c2cccnc2C1=O)NC1CCCCCC1	0	0	0	0	0	0
Cc1nc2nc(SCC(=O)c3cccc([N+](=O)[O-])c3)[nH]c2cc1Br	0	-	0	?	0	0
COc1ccc(/C=N/NC(=O)c2c(C)nc3ccc(Br)cn23)cc1OC	4.6µM	0	?	0	?	0
CCCCCCC1CCC(C(=O)NC(CCSC)C(=O)NC(C(=O)OC)C(C)C)CC1 (stereo not given)	0	0	7.3µM	0	?	0
Cc1ccc(-c2ccc(SCC(=O)Nc3nonc3C)nn2)cc1	0	0	0	0	?	0
CCN(CC(=O)Nc1ccc(NC(C)=O)cc1)C(=O)c1cc(S(=O)(=O)N2CCCCCC2)ccc1OC	0	?	0	0	0	?
O=C(Nc1ccc2c(c1)CCC2)c1cccc(OC(F)F)c1	0	0	0	0	0	0
SMILES	HT1080 IDH1KD tx	SW480 rerep	MCF10A rerep	KB-3-1 tox	HT1080NT lethal	KB-V1 MDR tox
CCCCNC(=O)C[C@@H]1C[C@@]2(C(=O)OCC)CCCC=C2N(CCc2ccc(OC)c(OC)c2)C1=O	0	-	-	0	0	?
CCCC(=NCCc1c(C)[nH]c2ccccc12)C1=C(O)CC(c2ccccc2)CC1=O (stereo not given)	4.6µM	6.5µM	1.5µM	7.3µM	?	5.2µM
Cc1ccc2nc(NCCNC(=O)c3ccccc3)c(C#N)cc2c1	0	?	?	0	0	0
CCOC(=O)c1c(C)[nH]c(C)c1C(=O)COC(=O)c1ccc(Cl)c(S(N)(=O)=O)c1	0	0	0	0	0	0
Cc1cc(C(=O)NC2CCCc3c2cnn3-c2ccc(C)c(C)c2)nc(C)n1 (stereo not given)	0	0	0	0	0	?
O=C(CSc1nc2ccccc2n1-c1ccccc1)Nc1ncc(Cl)cc1Cl	0	0	?	5.17µM	0	?
CCOc1ccccc1NC(=O)CSc1cn[nH]n1	0	0	16.4µM	0	0	0
O=C(NCCCN1CCOCC1)c1cc(-c2ccc(Br)cc2)nc2ccccc12	0	0	0	0	0	0
CC1=CC(C)(C)Nc2ccc(OS(=O)(=O)c3ccc(C)cc3)cc21	0	0	?	0	0	14.6µM
CSc1cccc(-n2cc(-c3ccc4c(c3)OCO4)[nH]c2=O)c1	?	20.6µM	20.6µM	4.11µM	?	7.31µM
COc1cc(-c2noc(C)c2C#CC2(N)CCCCC2)cc(OC)c1OC	0	0	?	?	0	20.6µM!
FC(F)Oc1ccc(-c2csc(=Nc3cccnc3)n2CC2CCCO2)cc1 (stereo not given)	0	0	?	0	0	0
CCn1c(=N)n(CC(=O)c2ccc(Cl)c(Cl)c2)c2ccccc21	23µM	?	26µM	?	?	16µM
CCOC(=O)CSc1nnc(C)c(C)n1	0	0	0	0	0	0
CC[C@H](c1ccc(O)cc1)[C@@H](CC)c1ccc(O)cc1	-	0	11µM	-	-	-
CC(=Nc1ccccc1)C1=C(O)C(CC(C)C)NC1=O (stereo not given)	0	0	0	0	0	23µM
CC(Sc1nnc(CN2CCCC2)n1Cc1ccccc1)C(=O)Nc1ccc(F)cc1Cl (stereo not given)	0	3.66µM	?	0	0	0
CC(C)Oc1ccc(C(CC(=O)NCc2ccco2)c2ccccc2)cc1 (stereo not given)	0	0	0	0	0	21µM
Cc1cc(N2CCCCCC2)nc2ccccc12	0	0	?	0	0	0
CC(C)(C)CC(C)(C)N=C1Nc2ccc(Cl)cc2N[C@]12C[C@H]1CCCC(=O)N3CC[C@@H](C2)[C@@H]13	-	-	-	?	-	20.6µM
COCCn1c(SCC(=O)Nc2nc(C)c(Cl)cc2Cl)nc2ccccc21	0	0	0	0	0	?
O=C(c1ccccc1)c1sc(N2CCCCCC2)nc1-c1ccccc1	0	0	?	?	0	?
C=C(C)COc1ccc(-c2[nH]ncc2-c2ccc(Br)cc2)c(O)c1	23.1µM	20.6µM	9.2µM	5.8µM	14.6µM	11.6µM
Cc1nccc(-c2cccc(N/N=C(\C#N)C(=O)c3ccccc3)c2)n1	?	?	0	?	?	?
CCn1c(-c2ccccc2Cl)nn(CC(=O)Nc2cc(Cl)ccc2Cl)c1=S	0	0[9.22 µM]	?	?	0	0
Cc1ccc(-c2noc(CCC(=O)NCc3ccc4c(c3)OCO4)n2)cc1	0	0	0	0	?	0
COC(=O)Cn1ccc(N(C)C)c(C#N)c1=O	0	6.51µM	9.2µM	0	0	0
O=C(Nc1cc(N2CCOCC2)ncn1)c1ccc(F)cc1	0	0	0	16µM	0	0
Cc1ccccc1N(CC(=O)Nc1ccccc1C(=O)O)S(C)(=O)=O	0	0	0	0	0	0
